Molecules are shown by their SMILES.

The results in this text go back to article PMC5540273 (PLoS ONE, 2017).
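Further: KINOMEscan kinase panel screen.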

This assay relates to CSNK1D. Particulars: concentration: 1 μM, replicates: in singlicate; n = 1.
With `CN(C)S(=O)(=O)c1cc(-c2ccc3nccc(-c4cccc(S(N)(=O)=O)c4)c3c2)cnc1N` [GSK1669921], the “%Inh” value was found to be 0%.

With `CCS(=O)(=O)c1ccc(OC)c(Nc2nccc(-c3c(-c4cccc(NC(=O)c5c(F)cccc5F)c4)nn4ncccc34)n2)c1` [GSK326180], the “%Inh” value turned out to be 7%.

Take `COc1cc(Nc2nccc(N3CCC(NC(=O)c4cc5ccccc5s4)C3)n2)cc(OC)c1OC` (centres unmarked) [GSK1379760]: the “%Inh” value was 10%.

On to `Cc1ccc(F)c(C(=O)Nc2cccc(-c3nn4ccccc4c3-c3ccnc(Nc4cccc(F)c4)n3)c2)c1F` [GSK361061], for which the “%Inh” value is on record as 35%.

For `Clc1ccc(-c2nn3ncccc3c2-c2ccnc(Nc3ccc4c(c3)OCCO4)n2)cc1` [GW829116], the “%Inh” value was 94%.

For `CCCCc1nn2ncccc2c1-c1ccnc(Nc2ccc(N3CCN(C)CC3)cc2)n1` [GW684941], the “%Inh” value is on record as 90.9%.

Turning to `CCn1c(-c2nonc2N)nc2c(C#CC(C)(C)O)ncc(OCCCCN)c21.O=C(O)C(F)(F)F.O=C(O)C(F)(F)F` [GSK507274], the “%Inh” value amounted to 29%.

Regarding `O=C(NC1CCN(c2ccnc(Nc3ccc(F)cc3)n2)C1)c1cc2ccccc2s1` (centres unmarked) [GSK1379716], the “%Inh” value is 0%.

As for `COc1cc2c(cc1OCCN1CCNCC1)ncc1c3ccc(C#N)cc3[nH]c21`, the “%Inh” value was determined as 8%.

As to `COc1cc(Nc2nccc(N3CCC(NC(=O)Nc4cccc(C(C)=O)c4)C3)n2)cc(OC)c1OC` (centres unmarked) [GSK1379753], the “%Inh” value is listed as 3%.

Turning to `O=C(Nc1cccc(-c2nn3ccccc3c2-c2ccnc(Nc3cccc(C(F)(F)F)c3)n2)c1)c1c(F)cccc1F` [GSK292658], the “%Inh” value worked out at 2%.
